According to PMC7862700, “An all-to-all approach to the identification of sequence-specific readers for epigenetic DNA modifications on cytosine”:

Assays:
Experiment in all cases: DAPPL (digital affinity profiling via proximity ligation, sequencing); 10 mM Tris-HCl pH 7.5, 50 mM NaCl, 1 mM DTT, 4% glycerol, room temperature, 30 min; GST-TFs on glutathione beads, 16-mer random dsDNA library, 0.1% formaldehyde crosslink after washing; high values mean tight binding
Details in all cases: protein: recombinant; tags: N-terminal GST; dsDNA, one strand shown
FLI1 = target: T1, FLI1 (Homo sapiens, UniProt Q01543 1-452)
T1 sequence: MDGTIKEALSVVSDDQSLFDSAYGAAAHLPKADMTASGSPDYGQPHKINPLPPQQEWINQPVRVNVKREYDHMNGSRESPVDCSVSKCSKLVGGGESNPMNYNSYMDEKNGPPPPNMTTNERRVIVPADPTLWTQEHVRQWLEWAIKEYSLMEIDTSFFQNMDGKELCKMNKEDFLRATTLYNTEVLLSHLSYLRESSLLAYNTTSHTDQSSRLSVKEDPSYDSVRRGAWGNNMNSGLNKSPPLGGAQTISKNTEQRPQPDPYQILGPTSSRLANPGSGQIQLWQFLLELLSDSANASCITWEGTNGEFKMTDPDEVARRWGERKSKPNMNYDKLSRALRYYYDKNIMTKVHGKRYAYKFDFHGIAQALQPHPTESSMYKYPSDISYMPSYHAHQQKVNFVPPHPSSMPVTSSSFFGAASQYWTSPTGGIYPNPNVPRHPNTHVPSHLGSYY
How it was run: (§1)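 Yeast served to express human transcription factors as GST fusions, which were then captured on glutathione beads and labelled with DNA barcodes. Pooled with a tag-only sample, they were incubated with 200 nmole of a 16-mer random double-stranded DNA library for 30 min at room temperature in Tris/NaCl/DTT/glycerol buffer, washed, crosslinked with 0.1% formaldehyde, ligated by proximity, amplified by PCR and sequenced. Dividing each hexamer's read frequency for a factor by its frequency for the tag-only sample gives the binding signal.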

GABPA = target: T2, GABPA (Homo sapiens, UniProt Q06546 1-454)
T2 sequence: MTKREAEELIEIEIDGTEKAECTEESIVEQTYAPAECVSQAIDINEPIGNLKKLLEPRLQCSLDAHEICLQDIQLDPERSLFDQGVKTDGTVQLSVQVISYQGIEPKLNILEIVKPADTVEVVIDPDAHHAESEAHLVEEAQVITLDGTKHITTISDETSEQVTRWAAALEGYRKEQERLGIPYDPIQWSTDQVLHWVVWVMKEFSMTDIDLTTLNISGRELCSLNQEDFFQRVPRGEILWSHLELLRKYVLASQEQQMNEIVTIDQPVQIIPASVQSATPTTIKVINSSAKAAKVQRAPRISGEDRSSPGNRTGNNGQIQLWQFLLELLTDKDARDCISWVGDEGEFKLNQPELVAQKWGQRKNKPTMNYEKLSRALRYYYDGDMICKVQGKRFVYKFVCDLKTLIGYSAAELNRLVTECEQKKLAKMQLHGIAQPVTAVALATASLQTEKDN
How it was run: as §1

ERG = target: T3, ERG (Homo sapiens, UniProt P11308 1-479)
T3 sequence: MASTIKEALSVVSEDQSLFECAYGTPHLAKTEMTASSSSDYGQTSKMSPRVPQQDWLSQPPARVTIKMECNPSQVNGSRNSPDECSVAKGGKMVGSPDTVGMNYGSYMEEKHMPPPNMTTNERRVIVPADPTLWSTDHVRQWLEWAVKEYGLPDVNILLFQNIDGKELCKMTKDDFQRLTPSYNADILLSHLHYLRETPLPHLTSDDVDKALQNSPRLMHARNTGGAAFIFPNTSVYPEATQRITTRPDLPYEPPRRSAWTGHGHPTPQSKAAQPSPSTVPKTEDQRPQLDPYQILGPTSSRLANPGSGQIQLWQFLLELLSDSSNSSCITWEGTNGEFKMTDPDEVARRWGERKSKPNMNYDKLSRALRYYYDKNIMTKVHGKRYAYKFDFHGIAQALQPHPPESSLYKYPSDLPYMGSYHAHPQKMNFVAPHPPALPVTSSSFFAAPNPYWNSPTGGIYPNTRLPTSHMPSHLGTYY
How it was run: as §1

ELF1 = ELF1 (Homo sapiens, UniProt P32519 1-619)
How it was run: as §1

EHF = target: T4, EHF (Homo sapiens, UniProt Q9NZC4 1-300)
T4 sequence: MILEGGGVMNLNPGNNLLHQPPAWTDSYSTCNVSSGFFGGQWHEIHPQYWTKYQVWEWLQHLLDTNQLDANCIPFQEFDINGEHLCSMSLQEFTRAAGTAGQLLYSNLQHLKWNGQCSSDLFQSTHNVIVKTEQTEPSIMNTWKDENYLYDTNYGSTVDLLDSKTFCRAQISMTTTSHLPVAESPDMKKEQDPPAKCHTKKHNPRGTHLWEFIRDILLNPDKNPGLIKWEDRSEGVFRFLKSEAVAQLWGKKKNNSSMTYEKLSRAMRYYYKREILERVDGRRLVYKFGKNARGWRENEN
How it was run: as §1

SPI1 = SPI1 (Homo sapiens, UniProt P17947 1-270)
How it was run: as §1

SPIB = SPIB (Homo sapiens, UniProt Q01892 1-262)
How it was run: as §1

ELK3 = target: T5, ELK3 (Homo sapiens, UniProt P41970 1-407)
T5 sequence: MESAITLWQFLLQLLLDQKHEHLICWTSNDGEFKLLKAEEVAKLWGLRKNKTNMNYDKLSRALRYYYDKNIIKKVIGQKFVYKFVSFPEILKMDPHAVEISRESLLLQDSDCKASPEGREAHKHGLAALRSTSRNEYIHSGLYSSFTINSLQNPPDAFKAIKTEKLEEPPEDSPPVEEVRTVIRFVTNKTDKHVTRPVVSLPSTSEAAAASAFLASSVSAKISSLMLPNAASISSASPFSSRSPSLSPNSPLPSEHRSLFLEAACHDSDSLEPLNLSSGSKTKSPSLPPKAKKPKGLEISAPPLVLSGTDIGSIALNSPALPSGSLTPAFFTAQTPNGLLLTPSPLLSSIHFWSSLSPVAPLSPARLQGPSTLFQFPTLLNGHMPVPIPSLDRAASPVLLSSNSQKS
How it was run: as §1

ELK1 = target: T6, ELK1 (Homo sapiens, UniProt P19419 1-428)
T6 sequence: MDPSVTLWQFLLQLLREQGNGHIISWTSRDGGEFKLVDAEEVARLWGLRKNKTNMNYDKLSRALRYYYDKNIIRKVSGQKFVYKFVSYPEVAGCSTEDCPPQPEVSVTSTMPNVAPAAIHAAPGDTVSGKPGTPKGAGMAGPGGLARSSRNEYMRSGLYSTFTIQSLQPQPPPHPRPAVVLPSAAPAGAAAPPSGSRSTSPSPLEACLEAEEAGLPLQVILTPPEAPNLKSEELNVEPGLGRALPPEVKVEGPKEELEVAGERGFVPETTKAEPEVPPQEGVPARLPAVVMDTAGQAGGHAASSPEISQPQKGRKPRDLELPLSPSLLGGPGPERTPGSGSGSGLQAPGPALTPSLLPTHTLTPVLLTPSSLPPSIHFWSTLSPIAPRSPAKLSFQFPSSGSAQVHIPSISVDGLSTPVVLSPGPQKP
How it was run: as §1

Chain of ELF1 (P32519 whole entry): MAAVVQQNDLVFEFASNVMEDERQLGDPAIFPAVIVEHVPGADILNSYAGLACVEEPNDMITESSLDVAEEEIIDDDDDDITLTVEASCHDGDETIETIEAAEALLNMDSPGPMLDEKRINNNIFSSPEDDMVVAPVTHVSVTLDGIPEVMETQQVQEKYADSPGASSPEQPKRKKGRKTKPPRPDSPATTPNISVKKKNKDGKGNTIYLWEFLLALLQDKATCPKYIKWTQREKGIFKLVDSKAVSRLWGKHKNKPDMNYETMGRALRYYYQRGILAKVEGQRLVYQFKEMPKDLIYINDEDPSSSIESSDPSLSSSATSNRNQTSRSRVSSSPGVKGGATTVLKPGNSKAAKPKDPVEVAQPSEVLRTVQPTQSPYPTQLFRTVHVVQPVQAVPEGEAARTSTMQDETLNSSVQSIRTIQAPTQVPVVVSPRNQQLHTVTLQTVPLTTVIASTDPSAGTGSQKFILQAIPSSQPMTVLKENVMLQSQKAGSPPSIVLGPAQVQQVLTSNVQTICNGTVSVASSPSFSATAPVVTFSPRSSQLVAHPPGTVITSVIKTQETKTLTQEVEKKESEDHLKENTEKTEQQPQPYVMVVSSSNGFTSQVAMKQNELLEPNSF
Chain of SPIB (Q01892 whole entry): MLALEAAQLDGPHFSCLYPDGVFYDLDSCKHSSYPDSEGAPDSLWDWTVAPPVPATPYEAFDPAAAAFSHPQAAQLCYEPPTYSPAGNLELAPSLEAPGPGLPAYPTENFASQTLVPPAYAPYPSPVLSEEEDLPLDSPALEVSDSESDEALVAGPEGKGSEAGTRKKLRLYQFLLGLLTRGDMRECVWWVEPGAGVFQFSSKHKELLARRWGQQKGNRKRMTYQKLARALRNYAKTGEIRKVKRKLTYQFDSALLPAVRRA

Sequence	binding signal (FLI1)	binding signal (GABPA)	binding signal (ERG)	binding signal (ELF1)	binding signal (EHF)	binding signal (SPI1)	binding signal (SPIB)	binding signal (ELK3)	binding signal (ELK1)
GTTATC	1.12 fold enrichment (6-mer frequency, TF over GST control)	1.07 fold enrichment (6-mer frequency, TF over GST control)	1.1 fold enrichment (6-mer frequency, TF over GST control)	1.09 fold enrichment (6-mer frequency, TF over GST control)	1.12 fold enrichment (6-mer frequency, TF over GST control)	1.03 fold enrichment (6-mer frequency, TF over GST control)	1.02 fold enrichment (6-mer frequency, TF over GST control)	1.22 fold enrichment (6-mer frequency, TF over GST control)	
TTCCAG	1.03 fold enrichment (6-mer frequency, TF over GST control)			1.02 fold enrichment (6-mer frequency, TF over GST control)		1.05 fold enrichment (6-mer frequency, TF over GST control)	1.1 fold enrichment (6-mer frequency, TF over GST control)	1.07 fold enrichment (6-mer frequency, TF over GST control)	1.02 fold enrichment (6-mer frequency, TF over GST control)
AGGGCT	1.03 fold enrichment (6-mer frequency, TF over GST control)	1.05 fold enrichment (6-mer frequency, TF over GST control)	1.07 fold enrichment (6-mer frequency, TF over GST control)	1.01 fold enrichment (6-mer frequency, TF over GST control)	1.04 fold enrichment (6-mer frequency, TF over GST control)			1.08 fold enrichment (6-mer frequency, TF over GST control)	
GAATCT	1.03 fold enrichment (6-mer frequency, TF over GST control)	1.15 fold enrichment (6-mer frequency, TF over GST control)	1.04 fold enrichment (6-mer frequency, TF over GST control)	1.04 fold enrichment (6-mer frequency, TF over GST control)	1.06 fold enrichment (6-mer frequency, TF over GST control)	1.07 fold enrichment (6-mer frequency, TF over GST control)	1.1 fold enrichment (6-mer frequency, TF over GST control)	1.08 fold enrichment (6-mer frequency, TF over GST control)	
